Where “and” joins values, the source holds several entries; their conditions need not be identical. Equal values may be shown once. Records with an inconclusive call do not appear. Calls of active or inactive are those of the source. Unless noted, calls follow the shape of the dose curve; as a rule, active = well fitted curve in the direction sought with a large enough effect; inconclusive = small, poorly fitted or top-dose-only effect, or another doubt; inactive = no such curve, though single readings can be large; an effect the other way counts as inactive or inconclusive.
Assays:
[1] = Cellular Toxicity (caspase-3) HepG2 (AID 654);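 also: cells exposed to compound for 16 hours before reading; 0% = DMSO alone and 100% = caspase signal from 100 µM tamoxifen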
In short: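 Luminescent Caspase-Glo 3/7 readout after 16 hr compound exposure of human hepatocellular carcinoma HepG2 cells at 37 °C; qHTS concentration-response, normalized DMSO = 0%, 100 uM tamoxifen = 100%; AC50 by standard Hill equation.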

[2] = Cellular Toxicity (caspase-3) Jurkat (AID 655); settings: Jurkat caspase-3 activation, luminescence, DMSO = 0%, tamoxifen = 100%; at 92.2 µM (top of the series);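 also: cells exposed to compound for 16 h at 37 °C before reading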
In short: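 Luminescent caspase-3/7 readout (aminoluciferin substrate cleavage) in human T-cell leukemia Jurkat cells after 16 hr compound exposure. Concentration-response normalized to DMSO and 100 uM tamoxifen; AC50 by standard Hill equation.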

[3] = Cellular Toxicity (caspase-3) HUV-EC-C (AID 656)
In short: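 Luminescent caspase-3/7 activation (aminoluciferin substrate cleavage) in HUV-EC-C cells after 16 hr compound exposure, 37°C. Signal normalized to DMSO basal and 100 uM tamoxifen as 100%; AC50 from concentration-response fitted with the Hill equation.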

[4] = Cellular Toxicity (caspase-3) SHSY5Y (AID 657);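 also: cells exposed to compound for 16 hours at 37 °C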
In short: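 Luminescent caspase-3/7 readout (aminoluciferin release) in SH-SY5Y cells after 16 h compound exposure in complete medium. Activity scaled between DMSO basal and 10 uM staurosporine as 100%; concentration-response fitted to Hill equation for AC50.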

[5] = Cellular Toxicity (caspase-3) BJ (AID 658);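 also: cells exposed to compound for 16 hours; 0% = DMSO basal and 100% = 10 µM staurosporine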
In short: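 Caspase-Glo 3/7 luminescence, read 1 hr after reagent at room temperature, in normal BJ fibroblasts exposed 16 hours at 37 °C. AC50 values from Hill-equation concentration-response, scaled between DMSO basal and 10 uM staurosporine as 100%.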

[6] = Cellular Toxicity (caspase-3) MRC-5 (AID 659);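 also: 0% = DMSO basal and 100% = 10 µM staurosporine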
In short: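 Luminescent Caspase-Glo 3/7 read-out (1 h, room temperature) after a 16 h, 37 °C compound exposure of MRC-5 lung fibroblasts at 1500 cells/well. Concentration-response AC50 from Hill equation; 0% DMSO, 100% 10 uM staurosporine.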

[7] = Cellular Toxicity (caspase-3) Mesangial (AID 660);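 also: combined caspase 3 and 7 activity read by Caspase-Glo luminescence; cells exposed to compound for 16 h before the caspase read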
In short: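 Luminescent Caspase-Glo 3/7 readout (aminoluciferin substrate cleavage, 20 min RT) after 16 h compound exposure at 37 °C of normal human mesangial cells. Signal increase normalized between DMSO basal and 100 uM tamoxifen; Hill-equation AC50.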

[8] = Cellular Toxicity (caspase-3) SK-N-SH (AID 661);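 also: cells exposed to compound for 16 hours; 0% = DMSO basal and 100% = 10 µM staurosporine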
In short: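 Luminescent Caspase-Glo 3/7 read-out after 16 hr compound exposure of SK-N-SH neuroblastoma cells at 37 °C. Signal increase normalized to DMSO (basal) and 10 uM staurosporine (100%); AC50 from Hill equation fits of qHTS concentration-response data.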

[9] = Cellular Toxicity (caspase-3) H-4-II-E (AID 663); settings: Potency: caspase-3 activation;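 also: cells exposed to compound for 16 hr before readout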
In short: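 Caspase 3/7 activation measured by luminescent aminoluciferin substrate cleavage after 16 hr compound treatment of H-4-II-E cells in complete medium. Increase normalized between DMSO (basal) and 100 uM tamoxifen (100%); Hill-equation AC50 from concentration-response.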

[10] = Cellular Toxicity (caspase-3) Hek293 (AID 664);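 also: cells exposed to compound for 16 h at 37 °C before readout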
In short: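 Luminescent Caspase-Glo 3/7 readout (aminoluciferin release) in HEK293 cells after 16 h compound treatment, 37 °C. Normalization: DMSO = basal, 100 uM tamoxifen = 100% stimulation. Concentration-response fitted with standard Hill equation for AC50.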

[11] = Cellular Toxicity (caspase-3) N2a (AID 665);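 also: compound exposure lasted 16 h at 37 °C before readout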
In short: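 Luminescent Caspase-Glo 3/7 readout in N2a mouse neuroblastoma cells after 16 h compound exposure at 37 °C. Signal scaled to DMSO (basal) and 10 uM staurosporine (100%). Concentration-response fitted with Hill equation for AC50.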

[12] = Cellular Toxicity (caspase-3) NIH 3T3 (AID 666);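 also: 0% = DMSO basal and 100% = 100 µM tamoxifen stimulation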
In short: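 NIH 3T3, 1000 cells/well, 5 hr settle then 16 hr compound at 37°C; Caspase-Glo 3/7, 20 min RT, luminescence. DMSO = basal, 100 uM tamoxifen = 100%. Hill-equation AC50, qHTS.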

[13] = Cell Viability - LYMP2-001 (AID 921);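 also: cells exposed to compound for 24 h at 37 °C; 0% = DMSO only and full inhibition = tetraoctylammonium bromide control wells; nearly all actives have a fitted effect of over 70% in size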
In short: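 CellTiter-Glo luminescence (intracellular ATP) after 24 hr compound exposure at 37 C, 2500 lymphoblastoid cells/well in complete medium. AC50 fitted with standard Hill equation; tetraoctylammonium bromide positive control.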

[14] = Cell Viability - LYMP1-002 - Assay at 16 hr (AID 948);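 also: 0% = DMSO alone and full effect = 92 µM tetraoctylammonium bromide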
In short: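 LYMP1-002 human lymphoblastoid cells, 2500/well; 5 hr 37 C; cpd 16 hr 37 C; CellTiter-Glo 30 min RT; luminescence (ATP). Concentration-response, Hill-fit AC50. Pos ctrl tetraoctylammonium bromide.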

[15] = biological target: Voltage-gated inwardly rectifying potassium channel KCNH2 (Homo sapiens) (UniProt Q12809); experiment: qHTS Assay for Small Molecule Inhibitors of the Human hERG Channel Activity (AID 588834);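 also: top concentration of the series differs between compounds; % is scaled to controls: 0 for no effect and ±100 for the full control effect; lower thallium flux fluorescence means stronger hERG block; nearly all actives have a fitted effect of over 50% in size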
Voltage-gated inwardly rectifying potassium channel KCNH2 (Homo sapiens), sequence (Q12809 whole entry, looked up): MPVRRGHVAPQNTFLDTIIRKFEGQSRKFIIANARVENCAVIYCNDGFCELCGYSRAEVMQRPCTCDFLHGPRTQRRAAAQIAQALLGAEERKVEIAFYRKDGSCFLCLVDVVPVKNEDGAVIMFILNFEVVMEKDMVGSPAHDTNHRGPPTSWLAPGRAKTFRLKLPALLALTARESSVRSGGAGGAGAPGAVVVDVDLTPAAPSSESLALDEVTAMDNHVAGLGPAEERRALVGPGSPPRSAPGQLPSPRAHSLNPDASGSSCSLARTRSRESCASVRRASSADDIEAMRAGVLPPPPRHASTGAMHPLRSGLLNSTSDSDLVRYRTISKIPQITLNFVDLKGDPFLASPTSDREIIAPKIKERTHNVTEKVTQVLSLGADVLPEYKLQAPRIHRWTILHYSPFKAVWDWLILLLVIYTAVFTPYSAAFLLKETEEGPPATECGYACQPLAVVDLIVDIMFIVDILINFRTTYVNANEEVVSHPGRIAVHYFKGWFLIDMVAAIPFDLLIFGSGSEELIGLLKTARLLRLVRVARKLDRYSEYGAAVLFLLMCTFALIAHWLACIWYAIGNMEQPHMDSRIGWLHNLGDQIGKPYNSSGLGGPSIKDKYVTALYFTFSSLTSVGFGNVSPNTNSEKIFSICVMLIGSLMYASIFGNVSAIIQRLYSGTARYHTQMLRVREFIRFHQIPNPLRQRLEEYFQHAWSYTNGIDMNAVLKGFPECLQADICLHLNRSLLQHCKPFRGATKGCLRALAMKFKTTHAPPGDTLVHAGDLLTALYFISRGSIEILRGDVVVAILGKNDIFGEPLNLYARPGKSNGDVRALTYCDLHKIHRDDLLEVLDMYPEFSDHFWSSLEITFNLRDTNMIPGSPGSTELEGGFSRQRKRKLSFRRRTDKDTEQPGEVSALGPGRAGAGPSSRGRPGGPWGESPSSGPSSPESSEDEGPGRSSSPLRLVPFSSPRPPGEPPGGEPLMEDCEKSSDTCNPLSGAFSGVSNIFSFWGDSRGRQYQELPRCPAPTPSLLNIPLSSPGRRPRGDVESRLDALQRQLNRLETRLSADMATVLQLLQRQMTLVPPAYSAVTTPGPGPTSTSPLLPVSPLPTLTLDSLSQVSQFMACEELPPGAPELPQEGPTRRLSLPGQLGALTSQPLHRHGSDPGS
In short: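 Thallium-flux (FluxOR) read-out on FDSS: fluorescence read 10 s before and 2 min after stimulation buffer. hERG-BacMam-transduced U2OS cells, compound exposure about 10 min. AC50 by standard Hill equation.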

[16] = qHTS assay for small molecule activators of the nuclear factor-kappa B (NF-kB) signaling pathway (AID 651749; active = well fitted activation curve with a large enough effect in the signal ratio; the % refers to the signal ratio; also: % of control where 0% means no effect); settings: NF-kB-bla ME-180 cells, beta-lactamase FRET ratio, 16 h; active compounds read high
In short: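 FRET-based beta-lactamase detection in ME-180 cells reports NF-kB response-element-driven transcription following overnight (16 hr) compound treatment.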

[17] = biological target: Tumor necrosis factor (Homo sapiens) (UniProt P01375); experiment: qHTS assay to identify small molecules that stimulate Tumor Necrosis Factor-alpha (TNF-alpha) secretion (AID 651757; active = well fitted curve in the direction sought with a large enough effect in the signal ratio; the % refers to the signal ratio; also: 0% is about no effect)
Tumor necrosis factor (Homo sapiens), sequence (P01375 whole entry, looked up): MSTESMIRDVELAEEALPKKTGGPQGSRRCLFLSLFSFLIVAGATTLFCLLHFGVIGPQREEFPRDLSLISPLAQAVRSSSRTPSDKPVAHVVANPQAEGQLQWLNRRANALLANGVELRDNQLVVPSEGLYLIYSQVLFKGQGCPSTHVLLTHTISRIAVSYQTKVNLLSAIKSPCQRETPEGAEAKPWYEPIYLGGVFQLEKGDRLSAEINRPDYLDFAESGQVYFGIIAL
In short: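 THP-1 cells, 3000/well; compound 17 hrs, 37 C; add cryptate/XL665 anti-TNF-alpha antibody pair; 3 hr RT; TR-FRET (HTRF) read of secreted TNF-alpha. Quantitative HTS format.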

[18] = biological target: Nuclear receptor ROR-gamma (Homo sapiens) (UniProt P51449); experiment: qHTS assay for small molecule antagonists of the retinoid-related orphan receptor gamma (ROR-gamma) signaling pathway (AID 651802);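 also: CHO cells with doxycycline-induced ROR-gamma expression; luciferase reporter luminescence driven by ROR response element; % is scaled to controls: 0 for no effect and ±100 for the full control effect; nearly all actives have a fitted effect of over 60% in size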
Nuclear receptor ROR-gamma (Homo sapiens), sequence (P51449 whole entry, looked up): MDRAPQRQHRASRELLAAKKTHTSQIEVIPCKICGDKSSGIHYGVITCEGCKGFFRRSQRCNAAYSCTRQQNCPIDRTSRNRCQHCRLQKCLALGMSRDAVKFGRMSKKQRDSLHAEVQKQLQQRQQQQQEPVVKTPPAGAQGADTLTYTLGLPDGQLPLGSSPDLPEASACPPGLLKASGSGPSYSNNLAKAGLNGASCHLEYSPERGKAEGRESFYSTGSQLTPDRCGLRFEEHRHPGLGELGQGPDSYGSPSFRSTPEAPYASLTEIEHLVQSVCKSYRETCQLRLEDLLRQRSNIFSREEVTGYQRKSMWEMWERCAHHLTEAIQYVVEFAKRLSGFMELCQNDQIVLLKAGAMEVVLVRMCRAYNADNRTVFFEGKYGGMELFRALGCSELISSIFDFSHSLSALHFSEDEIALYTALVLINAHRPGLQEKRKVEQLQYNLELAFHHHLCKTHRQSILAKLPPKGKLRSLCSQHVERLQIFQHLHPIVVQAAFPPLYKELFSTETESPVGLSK
In short: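 Luciferase read-out: ONE-Glo luminescence after 30 min at room temperature, following 16hr doxycycline induction at 37C, 5% CO2 of CHO cells with TET-inducible ROR and RORE-LUC reporter; decreased luminescence = reduced reporter activity.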

[19] = qHTS assay for small molecule antagonists of the retinoid-related orphan receptor gamma (ROR-gamma) signaling pathway - cell viability counter screen (AID 720652; active = well fitted curve in the direction sought with a large enough effect in the repeat runs; an effect the other way counts as inactive or inconclusive;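 also: CHO reporter cells with doxycycline-induced ROR-gamma expression; compound exposure lasted 16 hr before ATP read; % is scaled to controls: 0 for no effect and ±100 for the full control effect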)
In short: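 CHO RORE-LUC/TET-ROR line, 1,000 cells/well, 37 C 5% CO2 5 hr; cpd or DMSO + doxycycline induction, 16 hr. CellTiter-Glo, 30 min RT, luminescence = ATP content.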

[20] = qHTS assay for small molecule activators of the human pregnane X receptor (PXR) signaling pathway (AID 720659; call rule not given here; also: 0% is about no effect)

c1ccc2scnc2c1
inactive: outcome [1] | caspase-3 activation [2] -0.459% | outcome [3] | outcome [4] | outcome [5] | outcome [6] | outcome [7] | outcome [8] | Potency [9] | outcome [10] | outcome [11] | outcome [12] | Potency [13] | Potency [14] | Potency [15] | activation [16] -1.1% | outcome [17] | Potency [18] | Potency [19] | outcome [20]

CCC(C)n1ncn(-c2ccc(N3CCN(c4ccc(OCC5COC(Cn6cncn6)(c6ccc(Cl)cc6Cl)O5)cc4)CC3)cc2)c1=O (stereo not given)
inactive: Potency [15]

O=S(=O)(O)c1ccccc1
inactive: outcome [1] | caspase-3 activation [2] 0.148% | outcome [3] | outcome [4] | outcome [5] | outcome [6] | outcome [7] | outcome [8] | Potency [9] | outcome [10] | outcome [11] | outcome [12] | Potency [13] | Potency [14] | Potency [15] | activation [16] 0.223% | outcome [17] | Potency [18] | Potency [19] | outcome [20]

O=C(O)c1ccccc1C(c1ccc(O)cc1)c1ccc(O)cc1
inactive: outcome [1] | caspase-3 activation [2] 1.36% | outcome [3] | outcome [4] | outcome [5] | outcome [6] | outcome [7] | outcome [8] | Potency [9] | outcome [10] | outcome [11] | outcome [12] | Potency [13] | Potency [14] | Potency [15] | activation [16] -1.81% and -6.43% | outcome [17] | Potency [18] | Potency [19]

O[C@@H]([C@H](O)[C@@H](O)CBr)[C@@H](O)CBr
inactive: outcome [1] | caspase-3 activation [2] 0.213% | outcome [3] | outcome [4] | outcome [5] | outcome [6] | outcome [7] | outcome [8] | Potency [9] | outcome [10] | outcome [11] | outcome [12] | Potency [13] | Potency [14] | Potency [15] | outcome [17] | Potency [18] | Potency [19] | outcome [20]

Cc1cccc(O)c1
inactive: activation [16] -0.103% and -1.79%

CC1(C)S[C@@H]2[C@H](NC(=O)COc3ccccc3)C(=O)N2[C@H]1C(=O)O
inactive: activation [16] -1.54% | outcome [20]

O=[N+]([O-])c1cccc(Cl)c1Cl
inactive: outcome [1] | caspase-3 activation [2] 1.08% | outcome [3] | outcome [4] | outcome [5] | outcome [6] | outcome [7] | outcome [8] | Potency [9] | outcome [10] | outcome [11] | outcome [12] | Potency [13] | Potency [14] | outcome [17] | Potency [18] | Potency [19] | outcome [20]

Reference: PubChem BioAssay (NCATS)
